Assay results: PubChem BioAssay AID1159580 (chemical genetic matrix, 2015)
Hit rate of the full screen: of about 5,500 compounds, about 2,000 (36%) were called active. Roughly 18% stayed inconclusive and do not appear here. Cut-off read from the data, not from the text of the source: active = normalized growth mostly below about 0.91 (no sharp cut-off); inconclusive = no clear call, values can overlap the other calls; inactive = mostly above about 0.92. The list shows a part of the results.

Experiment: chemical genetic growth profiling, strain panel (AID 1159580);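 note: tested at 20 µM; growth read once vehicle control cultures reached saturation at 30 °C; 1 = growth at the plate median or of vehicle wells; lower values mean less growth of the strain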
Conditions: growth OD

Measured: normalized growth

C[C@@H]1O[C@@H](O[C@H]2CC[C@]3(C=O)C4CC[C@]5(C)[C@@H](C6=CC(=O)OC6)CC[C@]5(O)C4CC[C@]3(O)C2)[C@H](O)[C@H](O)[C@H]1O (stereo not given in full)
inactive: S. cerevisiae deletion strains, locus YJR066W, strain TOR1, hits give low values 0.953 | S. cerevisiae deletion strains, locus YJR075W, strain HOC1, hits give low values 0.989 | S. cerevisiae deletion strains, locus YKL009W, strain mrt4, hits give low values 1.05 | S. cerevisiae deletion strains, locus YKL068W, hits give low values 0.991 | S. cerevisiae deletion strains, locus YKL085W, strain MDH1 (second series), hits give low values 0.999 | S. cerevisiae deletion strains, locus YKL085W, strain MDH1, hits give low values 0.999 | S. cerevisiae deletion strains, locus YKL160W, strain elf1, hits give low values 1.01 | S. cerevisiae deletion strains, locus YKL190W, strain CNB1, hits give low values 0.988 | S. cerevisiae deletion strains, locus YKR001C, strain vps1, hits give low values 0.995 | S. cerevisiae deletion strains, locus YKR026C, strain gcn3, hits give low values 0.997 | S. cerevisiae deletion strains, locus YKR091W, strain srl3, hits give low values 0.997 | S. cerevisiae deletion strains, locus YLL001W, strain dnm1, hits give low values 1.01 | S. cerevisiae deletion strains, locus YLL026W, hits give low values 0.995 | S. cerevisiae deletion strains, locus YLL041C, strain sdh2, hits give low values 1 | S. cerevisiae deletion strains, locus YLR027C, strain aat2, hits give low values 0.999 | S. cerevisiae deletion strains, locus YLR039C, strain RIC1, hits give low values 0.977 | S. cerevisiae deletion strains, locus YLR058C, strain SHM2, hits give low values 0.981 | S. cerevisiae deletion strains, locus YLR102C, strain apc9, hits give low values 0.997 | S. cerevisiae deletion strains, locus YLR113W, strain HOG1, hits give low values 0.952 | S. cerevisiae deletion strains, locus YLR221C, strain rsa3, hits give low values 1.01 | S. cerevisiae deletion strains, locus YLR258W, strain gsy2, hits give low values 0.991 | S. cerevisiae deletion strains, locus YLR262C, strain YPT6 (second series), hits give low values 1.01 | S. cerevisiae deletion strains, locus YLR262C, strain YPT6, hits give low values 0.914 | S. cerevisiae deletion strains, locus YLR268W, strain sec22, hits give low values 1.01 | S. cerevisiae deletion strains, locus YLR320W, strain mms22, hits give low values 0.989 | S. cerevisiae deletion strains, locus YLR330W, strain CHS5, hits give low values 1 | S. cerevisiae deletion strains, locus YLR342W, strain FKS1 (second series), hits give low values 1.06 | S. cerevisiae deletion strains, locus YLR342W, strain FKS1, hits give low values 0.999 | S. cerevisiae deletion strains, locus YLR357W, strain rsc2, hits give low values 0.959 | S. cerevisiae deletion strains, locus YLR370C, strain arc18, hits give low values 1.01 | S. cerevisiae deletion strains, locus YLR371W, strain rom2, hits give low values 0.978 | S. cerevisiae deletion strains, locus YLR384C, strain iki3, hits give low values 0.987 | S. cerevisiae deletion strains, locus YLR418C, strain cdc73, hits give low values 0.964 | S. cerevisiae deletion strains, locus YML016C, strain PPZ1, hits give low values 0.995 | S. cerevisiae deletion strains, locus YML032C, strain rad52, hits give low values 0.991 | S. cerevisiae deletion strains, locus YML120C, strain ndi1, hits give low values 0.994 | S. cerevisiae deletion strains, locus YML124C, strain tub3, hits give low values 0.983 | S. cerevisiae deletion strains, locus YMR058W, strain fet3, hits give low values 1 | S. cerevisiae deletion strains, locus YMR078C, strain ctf18, hits give low values 0.976 | S. cerevisiae deletion strains, locus YMR125W, strain sto1, hits give low values 0.969 | S. cerevisiae deletion strains, locus YMR129W, hits give low values 0.998 | S. cerevisiae deletion strains, locus YMR205C, strain PFK2, hits give low values 0.954 | S. cerevisiae deletion strains, locus YMR223W, strain ubp8, hits give low values 0.962 | S. cerevisiae deletion strains, locus YMR231W, strain pep5, hits give low values 0.998 | S. cerevisiae deletion strains, locus YMR307W, strain GAS1, hits give low values 0.977 | S. cerevisiae deletion strains, locus YNL067W, strain RPL9B, hits give low values 0.975 | S. cerevisiae deletion strains, locus YNL071W, strain lat1, hits give low values 1 | S. cerevisiae deletion strains, locus YNL183C, strain NPR1, hits give low values 0.965 | S. cerevisiae deletion strains, locus YNL209W, strain ssb2, hits give low values 1 | S. cerevisiae deletion strains, locus YNL233W, strain BNI4, hits give low values 0.999 | S. cerevisiae deletion strains, locus YNL248C, strain rpa49, hits give low values 1.01 | S. cerevisiae deletion strains, locus YNL250W, strain rad50, hits give low values 0.993 | S. cerevisiae deletion strains, locus YNL271C, strain bni1, hits give low values 0.985 | S. cerevisiae deletion strains, locus YNL298W, strain CLA4, hits give low values 1 | S. cerevisiae deletion strains, locus YNL307C, strain MCK1, hits give low values 0.992 | S. cerevisiae deletion strains, locus YNL322C, strain KRE1 (second series), hits give low values 1.01 | S. cerevisiae deletion strains, locus YNL322C, strain KRE1, hits give low values 0.994 | S. cerevisiae deletion strains, locus YNR049C, strain mso1, hits give low values 1.01 | S. cerevisiae deletion strains, locus YNR052C, strain pop2, hits give low values 0.998 | S. cerevisiae deletion strains, locus YOL006C, strain TOP1, hits give low values 1.12 | S. cerevisiae deletion strains, locus YOL012C, strain htz1 0.98 | S. cerevisiae deletion strains, locus YOL147C, strain pex11, hits give low values 0.998 | S. cerevisiae deletion strains, locus YOR001W, strain rrp6, hits give low values 1 | S. cerevisiae deletion strains, locus YOR061W, strain CKA2, hits give low values 0.973 | S. cerevisiae deletion strains, locus YOR069W, strain VPS5, hits give low values 1 | S. cerevisiae deletion strains, locus YOR070C, strain gyp1, hits give low values 0.999 | S. cerevisiae deletion strains, locus YOR080W, strain dia2, hits give low values 0.988 | S. cerevisiae deletion strains, locus YOR083W, strain WHI5, hits give low values 1.01 | S. cerevisiae deletion strains, locus YOR106W, strain vam3, hits give low values 0.998 | S. cerevisiae deletion strains, locus YOR136W, strain idh2, hits give low values 1 | S. cerevisiae deletion strains, locus YOR144C, strain elg1, hits give low values 0.993 | S. cerevisiae deletion strains, locus YOR184W, strain ser1, hits give low values 0.975 | S. cerevisiae deletion strains, locus YOR231W, strain MKK1, hits give low values 0.996 | S. cerevisiae deletion strains, locus YOR265W, strain rbl2, hits give low values 0.999 | S. cerevisiae deletion strains, locus YOR270C, strain vph1, hits give low values 1.02 | S. cerevisiae deletion strains, locus YOR290C, strain snf2, hits give low values 0.994 | S. cerevisiae deletion strains, locus YOR316C, strain cot1, hits give low values 0.991 | S. cerevisiae deletion strains, locus YPL051W, strain arl3, hits give low values 1.01 | S. cerevisiae deletion strains, locus YPL055C, strain LGE1, hits give low values 1 | S. cerevisiae deletion strains, locus YPL078C, strain atp4, hits give low values 1.02 | S. cerevisiae deletion strains, locus YPL106C, strain sse1, hits give low values 0.977 | S. cerevisiae deletion strains, locus YPL240C, strain hsp82, hits give low values 1.01 | S. cerevisiae deletion strains, locus YPL241C, strain CIN2, hits give low values 0.995 | S. cerevisiae deletion strains, locus YPL256C, strain CLN2, hits give low values 0.987 | S. cerevisiae deletion strains, locus YPR119W, strain clb2, hits give low values 1 | S. cerevisiae deletion strains, locus YPR141C, strain kar3, hits give low values 0.98 | S. cerevisiae deletion strains, locus YPR163C, strain tif3, hits give low values 0.983 | S. cerevisiae deletion strains, locus YPR167C, strain met16, hits give low values 1 | S. cerevisiae deletion strains, strain wtn01, hits give low values 1.03 | S. cerevisiae strains, strain wild type, hits give low values 0.989
